Measured values from PubChem BioAssay AID1159580 (chemical genetic matrix, 2015).
Screen size: about 5,500 compounds; about 2,000 (36%) were called active. Another 18% or so got no clear call; they are omitted. Cut-off read from the data, not from the text of the source: active = normalized growth mostly below about 0.91 (no sharp cut-off); inconclusive = no clear call, values can overlap the other calls; inactive = mostly above about 0.92. The list shows a part of the results.

Assay: chemical genetic growth profiling, strain panel (AID 1159580);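 note: tested at 20 µM; growth read once vehicle control cultures reached saturation at 30 °C; 1 = growth at the plate median or of vehicle wells; lower values mean less growth of the strain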
Conditions: S. cerevisiae deletion strains, growth OD
[1] = locus YAL013W, strain DEP1, stronger effect = lower value
[2] = locus YBR229C, strain ROT2, stronger effect = lower value
[3] = locus YDL101C, strain DUN1, stronger effect = lower value
[4] = locus YDR150W, strain NUM1, stronger effect = lower value
[5] = locus YGR078C, strain PAC10, stronger effect = lower value
[6] = locus YHR030C, strain SLT2, stronger effect = lower value
[7] = locus YLR039C, strain RIC1, stronger effect = lower value
[8] = locus YLR262C, strain YPT6, stronger effect = lower value
[9] = locus YMR263W, strain SAP30, stronger effect = lower value
[10] = locus YNL153C, strain GIM3, stronger effect = lower value
[11] = locus YNL322C, strain KRE1, stronger effect = lower value
[12] = locus YPL055C, strain LGE1, stronger effect = lower value
[13] = locus YPL241C, strain CIN2, stronger effect = lower value
[14] = locus YMR307W, strain GAS1, stronger effect = lower value

Measured: normalized growth

O=C(CSCc1cccc2ccccc12)NNC(=O)c1ccc(F)cc1
inactive: [1] 0.998 | [2] 0.988 | locus YCL061C, strain MRC1, stronger effect = lower value 1 | [3] 1 | [4] 0.979 | locus YEL061C, strain CIN8, stronger effect = lower value 0.992 | [5] 0.993 | [6] 0.93 | locus YHR087W, strain rtc3, stronger effect = lower value 0.98 | locus YJR043C, strain POL32, stronger effect = lower value 0.988 | locus YJR075W, strain HOC1, stronger effect = lower value 0.983 | locus YKL190W, strain CNB1, stronger effect = lower value 0.991 | [7] 0.958 | locus YLR058C, strain SHM2 (second series), stronger effect = lower value 0.982 | locus YLR085C, strain ARP6, stronger effect = lower value 0.978 | [8] 0.919 | locus YML094W, strain GIM5, stronger effect = lower value 1.08 | locus YMR219W, strain ESC1, stronger effect = lower value 0.99 | [9] 0.984 | [10] 0.985 | locus YNL298W, strain CLA4 (second series), stronger effect = lower value 0.949 | [11] 1 | locus YNR030W, strain Alg12, stronger effect = lower value 0.955 | [12] 1 | [13] 0.989 | locus YPR135W, strain CTF4, stronger effect = lower value 1.07

CC(C)(C)C1(O)CCN2CC3c4ccccc4CCc4cccc(c43)C2C1 (configuration not stated)
inactive: [1] 1.02 | locus YAL040C, strain CLN3, stronger effect = lower value 0.975 | locus YCL061C, strain MRC1 (second series), stronger effect = lower value 0.986 | [4] 1 | locus YDR363W, strain ESC2, stronger effect = lower value 1.04 | locus YER002W, strain NOP16, stronger effect = lower value 0.993 | [9] 1.01 | [14] 1.02 | [10] 0.983 | locus YNL175C, strain NOP13, stronger effect = lower value 0.996 | locus YNL197C, strain WHI3, stronger effect = lower value 0.972 | locus YNL224C, strain SQS1, stronger effect = lower value 0.997 | [11] 1.01 | locus YOR083W, strain WHI5 (second series), stronger effect = lower value 1.01 | [12] 1.02 | [13] 0.999

CC1(C)OC(=O)C=CC2(C)C1CC(O)C1(C)C2CCC2(C)C(c3ccoc3)OC(=O)C3OC321 (configuration not stated)
inactive: [1] 1.02 | locus YBR021W, strain FUR4, stronger effect = lower value 0.971 | [2] 1.01 | locus YCL029C, strain bik1, stronger effect = lower value 1.02 | locus YDL035C, strain GPR1, stronger effect = lower value 1.01 | locus YDL074C, strain BRE1, stronger effect = lower value 1.02 | [3] 1.01 | locus YDL134C, strain PPH21, stronger effect = lower value 1.01 | locus YDL185W, strain tfp1, stronger effect = lower value 1.02 | locus YDL192W, strain arf1, stronger effect = lower value 1.01 | locus YDR101C, strain arx1, stronger effect = lower value 0.998 | locus YDR162C, strain NBP2, stronger effect = lower value 1.04 | locus YDR318W, strain mcm21, stronger effect = lower value 1.01 | locus YDR388W, stronger effect = lower value 1.02 | locus YDR502C, strain sam2, stronger effect = lower value 1.04 | locus YER110C, stronger effect = lower value 1.02 | locus YER155C, strain BEM2, stronger effect = lower value 0.996 | locus YER167W, strain BCK2, stronger effect = lower value 0.997 | locus YGL078C, strain dbp3, stronger effect = lower value 1.01 | locus YGL086W, strain mad1, stronger effect = lower value 1.01 | locus YGL248W, strain PDE1, stronger effect = lower value 1.01 | [5] 1 | locus YGR135W, strain pre9, stronger effect = lower value 1.04 | locus YGR252W, strain gcn5, stronger effect = lower value 0.965 | [6] 1.01 | locus YHR079C, strain IRE1 (second series), stronger effect = lower value 1.01 | locus YHR094C, strain hxt1, stronger effect = lower value 1.02 | locus YHR129C, strain ARP1, stronger effect = lower value 1 | locus YHR200W, strain rpn10, stronger effect = lower value 1.01 | locus YIL066C, strain RNR3, stronger effect = lower value 1.01 | locus YIL073C, strain SPO22, stronger effect = lower value 1.03 | locus YIL125W, strain kgd1, stronger effect = lower value 1.02 | locus YIR030C, strain dcg1, stronger effect = lower value 1.01 | locus YJL095W, strain BCK1, stronger effect = lower value 1.03 | locus YJL134W, strain LCB3, stronger effect = lower value 1.01 | locus YJL168C, strain set2, stronger effect = lower value 1.01 | locus YJL187C, strain SWE1 (second series), stronger effect = lower value 1.01 | locus YKL009W, strain mrt4, stronger effect = lower value 1.01 | locus YKL068W, stronger effect = lower value 1.02 | locus YKL085W, strain MDH1 (second series), stronger effect = lower value 1 | locus YKL085W, strain MDH1, stronger effect = lower value 1 | locus YKR001C, strain vps1, stronger effect = lower value 1.04 | [7] 1.05 | locus YLR058C, strain SHM2, stronger effect = lower value 1.01 | locus YLR102C, strain apc9, stronger effect = lower value 1.01 | [8] 1.09 | locus YLR268W, strain sec22, stronger effect = lower value 1.02 | locus YLR330W, strain CHS5, stronger effect = lower value 1.01 | locus YLR342W, strain FKS1 (second series), stronger effect = lower value 0.995 | locus YLR371W, strain rom2, stronger effect = lower value 0.997 | locus YLR418C, strain cdc73, stronger effect = lower value 1.05 | locus YML016C, strain PPZ1, stronger effect = lower value 1.01 | locus YML032C, strain rad52, stronger effect = lower value 1.02 | locus YML124C, strain tub3, stronger effect = lower value 1.01 | locus YMR078C, strain ctf18, stronger effect = lower value 1 | locus YMR223W, strain ubp8, stronger effect = lower value 1.01 | [9] 1.01 | [14] 1.06 | locus YNL067W, strain RPL9B, stronger effect = lower value 1.02 | [10] 1.01 | locus YNL233W, strain BNI4, stronger effect = lower value 1.01 | locus YNL250W, strain rad50, stronger effect = lower value 1.01 | locus YNL271C, strain bni1, stronger effect = lower value 1.01 | locus YNL298W, strain CLA4, stronger effect = lower value 1.04 | locus YNL307C, strain MCK1, stronger effect = lower value 1.02 | [11] 1 | locus YNR052C, strain pop2, stronger effect = lower value 1.02 | locus YOL012C, strain htz1 0.873 | locus YOL147C, strain pex11, stronger effect = lower value 1.01 | locus YOR061W, strain CKA2, stronger effect = lower value 1.01 | locus YOR069W, strain VPS5, stronger effect = lower value 1.01 | locus YOR136W, strain idh2, stronger effect = lower value 1.02 | locus YOR144C, strain elg1, stronger effect = lower value 1.01 | locus YOR184W, strain ser1, stronger effect = lower value 0.995 | locus YOR316C, strain cot1, stronger effect = lower value 1.02 | [13] 1.01 | locus YPR119W, strain clb2, stronger effect = lower value 1 | locus YPR141C, strain kar3, stronger effect = lower value 1.01 | locus YPR167C, strain met16, stronger effect = lower value 1 | strain wtn01, stronger effect = lower value 1.01
